This note sets out measurements from PubChem BioAssay (NCI).

Among the test systems are EKVX NSCLC; SN12C renal; UO-31 renal; TK-10 renal; ACHN renal; CAKI-1 renal; A498 renal; CCRF-CEM leukemia; MOLT-4 leukemia; SR leukemia; OVCAR-8 ovarian; OVCAR-5 ovarian; OVCAR-4 ovarian; SK-OV-3 ovarian; IGROV1 ovarian; HS 578T breast; NCI/ADR-RES ovarian; T-47D breast; OVCAR-3 ovarian; RPMI-8226 leukemia.
What all share (experiment): NCI-60 one-dose screen, 48 h (100 = growth as untreated, 0 = no growth, -100 = all killed)
What all share (conditions): 10 µM unless noted

Compounds without any hit were thinned out: in the full panel of roughly 83,000, 20% have a hit.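 Testing used 96-well plates and a 48-hour single-concentration exposure. Example: -40 means 40% of the starting cells died.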 Unmarked numbers belong to inactive results. The source made the active and inactive calls. Rule for the calls: active = growth percent below 10; inactive = the rest.

`COc1cccc(-c2nn(-c3ccccc3)cc2-c2ccnc(N3CCN(C(=O)c4ccccc4)CC3)c2)c1`: the growth is 103% in the test on EKVX NSCLC; 87.6% in the test on SN12C renal; 72.3% in the test on UO-31 renal; 127% with TK-10 renal; 93% with ACHN renal; 86.2% in the test on CAKI-1 renal. Further, the growth in the test on A498 renal is 66.9%; in the test with CCRF-CEM leukemia it was 52.9%; in the test on MOLT-4 leukemia it was 43.8%; in the test with SR leukemia, 27.5%; in the test with OVCAR-8 ovarian, 56.4%; in the test with OVCAR-5 ovarian, 112%. Besides, the growth with OVCAR-4 ovarian is 77.9%; with SK-OV-3 ovarian it was 118%; in the test with IGROV1 ovarian, 76%; with HS 578T breast it was 100%; in the test on NCI/ADR-RES ovarian, 43.4%; with T-47D breast, 50.3%.
As for `CCOC(=O)c1sc(N)c(C(=O)OCC)c1C`, the growth in the test with EKVX NSCLC was 25.9%; in the test on SN12C renal, 54.9%; in the test on UO-31 renal it was 31.3%; in the test with TK-10 renal, 41.1%; in the test on ACHN renal, 52.9%; with CAKI-1 renal, 39.1%. The growth in the test on A498 renal was 13.4%; with CCRF-CEM leukemia, 42%; in the test on MOLT-4 leukemia, 26.5%; in the test with SR leukemia, 47.2%; with OVCAR-8 ovarian it was 65.1%; in the test on OVCAR-5 ovarian it was 67.6%. Further, the growth in the test with OVCAR-4 ovarian was 62%; in the test with IGROV1 ovarian it was 56.9%; with OVCAR-3 ovarian it was 70.5%; with HS 578T breast, 30.9%; with T-47D breast, 7.83% (active).
Consider `O=c1[nH]c2ccc(Cl)cc2cc1CSc1ccccc1Nc1nccc(-c2ccc(Cl)cc2)n1`, for which the growth with EKVX NSCLC was 80.5%; with SN12C renal, 87.1%; with UO-31 renal, 81.2%; with TK-10 renal, 128%; in the test with ACHN renal, 95.7%; in the test on CAKI-1 renal it was 82.5%. The growth in the test on A498 renal is 88.1%; with CCRF-CEM leukemia it was 90.6%; with MOLT-4 leukemia, 60.9%; in the test on RPMI-8226 leukemia it was 84%; in the test with OVCAR-8 ovarian, 96.5%; with OVCAR-5 ovarian, 114%. Moreover, the growth was 89% with OVCAR-4 ovarian; 122% in the test with SK-OV-3 ovarian; 82.7% in the test on IGROV1 ovarian; 89.3% in the test on OVCAR-3 ovarian; 91.2% in the test with HS 578T breast; 117% with NCI/ADR-RES ovarian. For the same molecule, the growth in the test with T-47D breast was 84.8%.
As for `CC1=C(C)C(=O)C(Nc2cccc(C(F)(F)F)c2)=C(Cl)C1=O`, the growth is 49.4% in the test on EKVX NSCLC; 87.6% with SN12C renal; 77.3% in the test with UO-31 renal; 184% in the test with TK-10 renal; -37.7% (active) with ACHN renal; 92.7% in the test on CAKI-1 renal. The growth with A498 renal was 55.2%; in the test on CCRF-CEM leukemia, 5.9% (active); with MOLT-4 leukemia it was 23.5%; with SR leukemia, 25%; in the test with RPMI-8226 leukemia, -3.12% (active); in the test on OVCAR-8 ovarian, 87.1%. The growth in the test on OVCAR-5 ovarian is 100%; in the test on OVCAR-4 ovarian, -80.4% (active); with IGROV1 ovarian, -7.2% (active); with OVCAR-3 ovarian, 70.4%; in the test with HS 578T breast it was 87.6%; in the test with T-47D breast it was -39% (active).
On to `N#Cc1nc(-c2ccccc2)oc1N1CCC(CO)C1` (stereo unspecified), for which the growth in the test with EKVX NSCLC is 77.4%; with SN12C renal, 97.1%; in the test on UO-31 renal it was 88.7%; in the test with TK-10 renal, 104%; with ACHN renal, 105%; with CAKI-1 renal, 90.2%. The growth was 76.4% in the test with A498 renal; 105% in the test with CCRF-CEM leukemia; 108% in the test with MOLT-4 leukemia; 110% with SR leukemia; 103% in the test on RPMI-8226 leukemia; 103% with OVCAR-8 ovarian. Moreover, the growth was 93.2% in the test on OVCAR-5 ovarian; 99% in the test on OVCAR-4 ovarian; 121% in the test on SK-OV-3 ovarian; 93.1% in the test with IGROV1 ovarian; 104% in the test with OVCAR-3 ovarian; 96.1% in the test with HS 578T breast. Also, the growth was 106% in the test on NCI/ADR-RES ovarian and 83% with T-47D breast.
Regarding `NS(=O)(=O)c1ccc(Nc2nc(SCC(=O)c3ccc(Cl)cc3)nc3ccccc23)cc1`, the growth in the test with EKVX NSCLC was 90.6%; in the test with SN12C renal, 88.1%; with UO-31 renal it was 82.3%; in the test on TK-10 renal it was 153%; in the test on ACHN renal, 89%; with CAKI-1 renal it was 74.5%. For the same molecule, the growth in the test with A498 renal is 74.8%; in the test on CCRF-CEM leukemia, 92.4%; with MOLT-4 leukemia, 91.3%; in the test with SR leukemia, 79.6%; in the test with RPMI-8226 leukemia it was 83.6%; in the test with OVCAR-8 ovarian, 95.6%. Moreover, the growth in the test on OVCAR-5 ovarian was 100%; with OVCAR-4 ovarian it was 91.3%; in the test on SK-OV-3 ovarian, 110%; in the test with IGROV1 ovarian, 82.8%; in the test on OVCAR-3 ovarian, 102%; with HS 578T breast it was 92.2%. Further, the growth in the test with NCI/ADR-RES ovarian is 105%; with T-47D breast it was 77.6%.
With `N#Cc1c(-c2ccc(Cl)cc2)nc(SCc2ccc([N+](=O)[O-])cc2)nc1N1CCNCC1`, the growth in the test with EKVX NSCLC was 51.9%; in the test with SN12C renal, 1.59% (active); with UO-31 renal, 22.4%; with TK-10 renal, 77.4%; in the test on ACHN renal, -67.4% (active); in the test with CAKI-1 renal, 13.6%. Moreover, the growth in the test on A498 renal is 44.7%; with CCRF-CEM leukemia, -14% (active); with MOLT-4 leukemia it was -27% (active); in the test with SR leukemia it was -43.3% (active); with RPMI-8226 leukemia it was -24.5% (active); with OVCAR-8 ovarian, -81.6% (active). Further, the growth in the test on OVCAR-5 ovarian is 3.39% (active); in the test on OVCAR-4 ovarian it was 26.9%; in the test on SK-OV-3 ovarian, 111%; in the test on IGROV1 ovarian it was -1.76% (active); in the test with OVCAR-3 ovarian, -32.6% (active); in the test on HS 578T breast, 52.1%. Further, the growth in the test with NCI/ADR-RES ovarian is 8.72% (active); with T-47D breast it was -9.43% (active).
Take `O=c1/c(=C\c2ccc(-c3ccccc3)o2)sc2nc(-c3ccccc3)nn12`: the growth with EKVX NSCLC is 99.9%; with SN12C renal, 97.3%; with UO-31 renal it was 89%; in the test on TK-10 renal it was 95.1%; in the test on ACHN renal it was 102%; with CAKI-1 renal, 96.4%. The growth was 84.3% with A498 renal; 101% with CCRF-CEM leukemia; 108% with MOLT-4 leukemia; 102% in the test with SR leukemia; 102% in the test with RPMI-8226 leukemia; 105% in the test with OVCAR-8 ovarian. In addition, the growth in the test on OVCAR-5 ovarian is 104%; in the test on OVCAR-4 ovarian, 107%; in the test with SK-OV-3 ovarian, 105%; in the test on IGROV1 ovarian, 103%; in the test with HS 578T breast, 95.4%; with NCI/ADR-RES ovarian, 101%. Moreover, the growth in the test on T-47D breast was 92.9%.
